From PubChem BioAssay AID504558 (Broad Institute, 2011) come the findings set out here.

In all, about 350,000 compounds went through this assay and about 2,400 (0.69%) were called active. This is one part of a sample in which actives are shown more often than they occur. A number with no mark means an inactive call. No stated cut-off is given here; in the data, active means inhibition above about 41%; inconclusive means no clear call, values can overlap the other calls; inactive means below that.

The test can be described thus: blockers of LMP1-induced NF-kB reporter signal – cell-based, luminescence, single point, primary screen (AID 504558).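 Further: 0% = neutral control wells and 100% = reference inhibitor control.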 Particulars: LMP1-induced NF-kappaB luciferase reporter cells, at 12.5 µM, stronger effect = higher value.
As to `CCc1nnc(NC(=O)c2ccco2)s1`, the inhibition was -0.797%. Next, `O=C(COC(=O)c1cccc(Cl)c1Cl)NC1CCCCCC1`: -5.21%; `CCc1nnc(NC(=O)c2ccc(S(=O)(=O)NC3CCCCC3)cc2)s1`: -6.69%; `Cc1ccccc1C(=O)NC(=S)Nc1ccc(N2CCN(C(=O)c3ccccc3)CC2)cc1`: 43.1% (active). With `CCOc1cccc(/C=C/c2ccc3ccccc3n2)c1OC(C)=O`, the inhibition is 17.6%. On to `CC1=C(C(=O)N2CCOCC2)CC(CC(=O)NCCN2CCOCC2)C(=O)N1CCC1=CCCCC1` (stereo not given), for which the inhibition was 6.89%.

Consider `Cc1ccccc1C(=O)NC(=S)NC1CC1`, for which the inhibition was 2.37%. Consider `CCn1cc(C(=O)N2CCN(Cc3ccc4c(c3)OCO4)CC2)c2cc(OC)c(OC)cc2c1=O`, for which the inhibition is -0.487%. Consider `CCCc1ccc(S(=O)(=O)N2CCN(C(=O)c3cc(C)on3)CC2)cc1`, for which the inhibition was -4.88%.

Turning to `CCN(CC)C(=O)C(C)N1c2cccc3cccc(c23)S1(=O)=O` (stereo not given), the inhibition is 11.1%. In the case of `O=C1/C(=C\c2ccc([N+](=O)[O-])cc2)CS(=O)(=O)C/C1=C/c1ccc([N+](=O)[O-])cc1`, the inhibition is 92.5% (active). Regarding `CCOc1cc(/C=N/NC(=O)c2c(C)nc3ccc(Cl)cn23)ccc1O`, the inhibition was -8.3%. With `CC1CC(NC(=S)N(C)C)CC(C)(C)C1` (stereo not given), the inhibition is -2.42%. For the compound `CCN(Cc1ccncc1)C(=S)Nc1ccccc1C`, the inhibition was 0.031%. Next, `C/C(COc1ccccc1)=N\NC(=O)c1nnn(-c2nonc2N)c1-c1ccc(C)cc1`: 4.25%; `CCCCN1CC(C)(C)[C@H](CC(=O)Nc2ccc(Br)cc2)C1=O`: 3.19%. On to `COc1ccccc1C(=O)Nc1cccc(C(=O)N2CCOCC2)c1`, for which the inhibition was -6.8%. The result for `COc1ccc(-c2cn3ccc(C)cc3n2)cc1` reads 48.2% (active).

Regarding `CC(=O)CC[C@@H](C)O[C@@H]1OC(C)[C@H](O)CC1O` (stereo not given in full), the inhibition is 85.2% (active). On to `Cc1cc(Nc2ccc(Br)cc2)nc2ccccc12`, for which the inhibition was -19.5%.

For the compound `C[C@H](CO)N1C[C@H](C)[C@@H](CN(C)Cc2ccc3c(c2)OCO3)OCc2cnnn2CCCC1=O`, the inhibition was 4.06%.

For the compound `O=S1(=O)CCN(Cc2ccccc2)CC1`, the inhibition is 0.572%.

Regarding `COc1cnc(-c2ccccn2)nc1Oc1ccc(C(C)(C)C)cc1`, the inhibition is -4.07%.

`C[C@H]1CN([C@@H](C)CO)C(=O)CCCn2cc(nn2)CO[C@@H]1CN(C)S(=O)(=O)c1ccc(-c2ccccc2)cc1`: the inhibition was 1.8%. In the case of `NC(=O)C1(Nc2ccc([N+](=O)[O-])cc2)CCCC1`, the inhibition is 58.8% (active). The result for `Oc1ccccc1N1CCN(C(=S)NCc2ccccc2)CC1` reads 0.986%; that for `Cc1ccc(C2=C/C(=C\c3cccnc3)C(=O)O2)cc1`, 43.1% (active); that for `CCOC(=O)c1c(C)[nH]c(C)c1C(=O)COC(=O)/C=C/c1cccc([N+](=O)[O-])c1`, 7.29%. The result for `CC(C)c1cc(C(=O)N(C)C2CCCN(Cc3ccccc3F)C2)n(C)n1` (stereo not given) reads 3.75%.

Turning to `Cc1ccc([C@H]2C[C@H](O)[C@@H](n3cc(COC(=O)c4ccccc4)nn3)CN2CC2CCCCC2)cc1`, the inhibition was 4.84%. For `O=C(O)CCCc1ccccc1`, the inhibition is 65.7% (active). Next, `COc1cccc2cc(C(=O)N3CCN(C(=O)c4ccccc4)CC3)c(=O)oc12`: -0.766%. Next, `O=C(c1cc(-c2ccc(O)cc2)on1)N1CCOCC1`: 12%; `O=C(C1=C[C@H](c2ccc(C(F)(F)F)cc2)C[C@H](OCc2ccc(CO)cc2)O1)N1CCN(Cc2ccccc2)CC1`: -10.6%.

For the compound `CCN(CC)C(=O)C1=C(C)N(Cc2ccc(F)cc2)C(=O)C(CC(=O)NC2CCCC2)C1` (stereo not given), the inhibition was 5.32%. Turning to `CN1CCn2cnc(C(=O)NCC(=O)OC(C)(C)C)c2C1=O`, the inhibition was 6.74%. Turning to `COc1cc2nnn(-c3ccncc3)c2cc1OC`, the inhibition is -4.43%. `C[C@@H]1CN([C@H](C)CO)C(=O)CCCn2cc(nn2)CO[C@H]1CN(C)S(C)(=O)=O`: the inhibition was 1.59%. Next, `CC(C)C1CCN(C(=O)C2CCC(=O)N(C3CCCCCC3)C2)CC1` (stereo not given): -25.4%; `Cc1cc(Nc2ccc(C)c(C)c2)n2ncnc2n1`: 8.05%.

Regarding `Cc1ccc(OCCCC(=O)Nc2ccc3c(c2)OCCO3)cc1`, the inhibition is 8.28%.

For `O=C(COC(=O)c1ccccc1C(=O)N1CCN(c2ccccc2)CC1)NCc1ccccc1`, the inhibition was -5.9%.

As to `COCc1nnc(NC(=O)c2ccc3c(c2)OCO3)s1`, the inhibition is 7.49%. For the compound `O=C(C1=C[C@H](c2coc3ccccc3c2=O)C[C@H](OCc2ccc(CO)cc2)O1)N1CCN(Cc2ccccc2)CC1`, the inhibition is 72.5% (active).

As for `COc1ccc(/C=C2\CCc3ccccc3C2=O)c(OC)c1OC`, the inhibition is -2.98%. Next, `O=C1CCC(C(=O)OCC(=O)Nc2ccc(OC(F)F)cc2)=NN1`: -2.22%; `Cc1ccc(-c2nnn(CC(=O)N(Cc3ccco3)C(C(=O)NC(C)(C)C)c3ccncc3)n2)o1` (stereo not given): 54.6% (active). With `CCn1c(/C=N/NC(=O)c2ccc(OC)cc2)nc2ccccc21`, the inhibition is 4.88%.

As to `Nc1cccc(OCCCCCOc2cccc(N)c2)c1`, the inhibition was -19.1%. Next, `CCc1noc(C)c1C(=O)OCC(=O)c1ccc(NC(=O)CC(C)C)cc1`: 7.07%.

Regarding `Cc1cccc(C)c1NC(=O)CNC(=O)c1ccc(N2CCOCC2)c([N+](=O)[O-])c1`, the inhibition is -0.676%.

On to `COc1ccc(CN2C(=O)C(CC(=O)NC3CCCCC3)CC(C(=O)N3CCOCC3)=C2C)cc1` (stereo not given), for which the inhibition was 1.44%.

For the compound `COc1cccc2c1C(=O)c1c(O)c3c(c(O)c1C2=O)CC(O)(C(C)=NNC(=O)c1ccc(Cl)c(Cl)c1)CC3OC1CC(N)C(O)C(C)O1` (stereo not given), the inhibition is 70% (active). For the compound `Oc1c(Cl)cc(Cl)c(Cl)c1Cc1c(O)c(Cl)cc(Cl)c1Cl`, the inhibition is 52.3% (active).

Turning to `COCOCCn1cc(CN2CCS(=O)(=O)N(Cc3ccc(-c4ccccc4)cc3)C(CC(C)C)C2=O)nn1` (stereo not given), the inhibition is 1.98%. As to `CCOC(=O)c1c(NC(=O)COC(=O)c2ccc(S(=O)(=O)C(F)F)cc2)sc(C(=O)N(C)C)c1C`, the inhibition is 1.83%. The result for `CCN(C(=O)Nc1cccc2ccccc12)c1ccccc1` reads 2.61%. The result for `COc1ccc(C2=Nc3cc(C)ccc3OC2)cc1` reads 91.3% (active); that for `C[C@@H]1CN([C@H](C)CO)C(=O)CCCn2nncc2CO[C@@H]1CN(C)C(=O)OCc1ccccc1`, 3.33%; that for `COC(=O)c1sc(NC(=O)c2ccc(OC)cc2OC)nc1C`, 56.8% (active).
